D2 PAM-1: positively modulates the human D2 dopamine receptor allosterically; P14416; HEK293 T-REx D2, calcium flux, EC20 dopamine potentiation; potentiation, % at 10 µM; 340,000 compounds, 0.34% hits;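 active means potentiation over 3 SD above the plate norm, cut at about 30% in these data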; further: 0% is about no effect
Target sequence (P14416 whole entry, looked up): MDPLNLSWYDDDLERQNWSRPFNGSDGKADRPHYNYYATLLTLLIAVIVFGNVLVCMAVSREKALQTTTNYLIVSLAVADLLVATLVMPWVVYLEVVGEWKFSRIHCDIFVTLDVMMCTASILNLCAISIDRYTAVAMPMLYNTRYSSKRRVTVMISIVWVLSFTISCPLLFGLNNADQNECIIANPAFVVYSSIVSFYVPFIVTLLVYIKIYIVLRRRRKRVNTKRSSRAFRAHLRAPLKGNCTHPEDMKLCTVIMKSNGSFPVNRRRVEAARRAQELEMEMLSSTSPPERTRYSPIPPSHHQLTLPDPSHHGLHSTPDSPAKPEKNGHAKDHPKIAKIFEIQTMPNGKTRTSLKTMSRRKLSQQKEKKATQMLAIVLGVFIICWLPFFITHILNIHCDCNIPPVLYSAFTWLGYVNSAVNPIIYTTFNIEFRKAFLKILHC
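Cells plated with tetracycline inducer and held overnight at 30 C; calcium dye loaded 30–90 min at room temperature; baseline taken, compound added and read 180 s; EC20 dopamine then added and read 180 s.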
D2 ag-1: human D2 receptor agonism in beta-arrestin assay; P14416; DiscoveRx PathHunter D2 beta-arrestin, luminescence, 90 min; 100% = 57 uM dopamine signal; activation, % (concentration not given with the values); 360,000 compounds, 0.084% hits; AID 624465; in the data active means activation above about 40%; inconclusive means between about 15% and that limit
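DiscoveRx PathHunter D2 beta-arrestin cells (2,100/well) attached overnight, then compound-stimulated 90 min at 37 C in HBSS/10 mM HEPES/0.1% Tween-20 buffer; beta-galactosidase complementation read by luminescence after 1 h at ambient temperature. Dopamine 57 uM final (EC100) as control.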
D2 PAM-2: human D2 receptor positive allosteric modulation; potentiation, % (no concentration beside the values); DiscoveRx D2 beta-arrestin cells, luminescence, 90 min; 100% = 57 uM dopamine signal; P14416; 360,000 compounds, 0.23% hits; in the data active means potentiation above about 50%; inconclusive means mostly about 30% to 49%
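D2 cells co-treated with compound plus 50 nM dopamine (EC20) for 90 min at 37 deg C to detect potentiation. Beta-arrestin recruitment was read as enzyme-fragment luminescence after 1 h at ambient temperature. Full response was set by 57 uM dopamine.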
D2 ag-2: D2 dopamine receptor (human) agonism; P14416; HEK293 T-REx D2 cells, calcium flux agonist mode; activation, % at 2 µM; 340,000 compounds, 0.53% hits; AID 485358;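 active means activation over 3 SD above normal in the single-dose calcium agonist read, cut at about 30% in these data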; further: 0% is about no effect
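Tetracycline-induced HEK293 Trex cells with D2 receptor force-coupled to calcium signaling, plated overnight at 30 C and loaded with no-wash calcium dye. Calcium flux read kinetically for 180 s after compound addition; responses flag agonists.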
D2 antagonist: antagonizes the human D2 dopamine receptor; HEK293 TREx D2 cells, calcium flux, dopamine EC80; 340,000 compounds, 2% hits; inhibition, % at 10 µM; P14416; in the data active means inhibition above about 30%; inactive means below that, where a call was filed; further: 0% is about no effect
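Dopamine at EC80 is the agonist stimulus; test compounds precede it by 180 s. Calcium flux read kinetically in a force-coupled, inducible HEK293 T-REx D2 cell line.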
* marks the source's active call; other numbers are inactive results; ? = inconclusive; · = no result given. Sampled rows, rich in hits. Any-hit rate of the full collection: about 2.4%.

SMILES | D2 PAM-1 | D2 ag-1 | D2 PAM-2 | D2 ag-2 | D2 antagonist
CCNC(=S)NC1CC2CCCC(C1)N2CCc1ccccc1 (stereo unspecified) | -14.1 | -4.4 | -4.5 | -0.2 | -20.6
CCOc1ccc(N2C(=O)/C(=C/c3cc(OC)c(OC)c(OC)c3)N(CC(=O)OC)C2=S)cc1 | 46.5* | -3.9 | -1.3 | 1.6 | -6.8
Cc1[nH]n2c(=O)c3c(nc2c1-c1ccccc1)CCC3 | -19.2 | -0.6 | -31.6 | 0.5 | 35.9*
O=c1c2cc(N3CCOCC3)ccc2[nH]c(=S)n1CCN1CCCC1 | -5.8 | -1.7 | -11.7 | 0.4 | 5.8
O=S(=O)(c1ccc(Cl)cc1)n1ccc2cccnc21 | 38.3* | -0.9 | -9.9 | 0.3 | 19.0
O=C(Nc1ccccc1N1CCCC1)C1CCCO1 (stereo unspecified) | 20.6 | -2.3 | -11.6 | 0.2 | 5.7
COc1ccc(CN2CCC(CO)(Cc3ccccc3)CC2)cc1Cn1cccn1 | -17.6 | -6.3 | -5.4 | -1.1 | 37.0*
O=C(C1CC1)N1CCc2cc(Br)cc(S(=O)(=O)NC3CCCCC3)c21 | -4.2 | -3.0 | -5.5 | 0.3 | 39.6*
CC(=O)Nc1ccc(C(=O)COC(=O)c2cccs2)c(F)c1 | 0.8 | -2.5 | 3.4 | 0.3 | 34.7*
Cc1c(Br)c([N+](=O)[O-])nn1CC(=O)Nc1nccs1 | 52.4* | -2.1 | -3.3 | 0.1 | -2.0
COc1cccc(CCNC(=O)c2c(O)nc3ccccn3c2=O)c1 | -4.4 | · | · | · | ·
CCCCNc1c2c3c(cccc3n(C)c1=O)C(=O)c1ccccc1-2 | -12.1 | -0.2 | -5.6 | 92.8* | 11.1
CCc1ccc(NC(=O)CSc2nc3n[nH]c(C)c3c(=N)n2-c2ccc(C)cc2)cc1 | -5.6 | · | · | -0.2 | ·
CCNC(=S)Nc1cc2oc3ccccc3c2cc1OC | -12.5 | -5.5 | -15.3 | 0.5 | -1.9
O=C(N/C=C/n1cnc2cc(C(F)(F)F)ccc21)c1ccccc1F | 83.2* | 0.7 | -8.4 | -0.2 | -7.5
O=S(=O)(c1ccc(F)cc1)c1nc(-c2ccccc2)oc1N1CCOCC1 | -1.3 | -4.8 | -17.4 | 0.0 | 1.4
COc1ccc(OC)c(NC(=O)CSc2nncc(=O)n2N)c1 | -14.6 | -4.1 | -9.3 | 0.8 | 36.0*
CCCNC(=O)C1(C)CCCN(C(=O)c2c(F)ccc(C)c2F)C1 (stereo unspecified) | · | 6.4 | -2.6 | · | ·
Cc1ccc(OCC(=O)N2CCN(C(=O)c3ccco3)CC2)cc1 | 0.7 | -1.9 | -2.4 | -0.2 | -4.1
Cc1nnsc1C(=O)Oc1ccc(C(C)C)cc1 | -12.5 | · | · | 2.3 | ·
CN(C)S(=O)(=O)c1cccc(NC(=O)COC(=O)c2ccc([N+](=O)[O-])o2)c1 | 0.5 | 10.7 | 78.1* | -0.8 | -2.3
COC(=O)C(C)n1cnc2c(nnn2-c2ccccc2)c1=O (stereo unspecified) | 6.6 | 3.1 | -3.4 | -0.3 | 30.5*
CCc1ccccc1NC(=O)CN1CCN(C(=O)CN2C(=O)NC3(CCCCC3C)C2=O)CC1 (stereo unspecified) | -7.1 | -2.4 | 1.5 | -0.7 | -5.8
O=C(NCc1c(-n2cccc2)sc2c1CCCC2)Nc1cccc(C(F)(F)F)c1 | -8.9 | · | · | · | ·
C[C@H]1CN([C@@H](C)CO)C(=O)CCCn2cc(nn2)CO[C@@H]1CN(C)C(=O)Nc1ccc(N2CCCCC2)cc1 | · | -2.5 | 3.6 | · | ·
SMILES | D2 PAM-1 | D2 ag-1 | D2 PAM-2 | D2 ag-2 | D2 antagonist
COc1ccc(N2CCN(C(=O)CSc3nnnn3C3CC3)CC2)cc1 | -14.7 | -0.7 | -2.0 | 1.0 | 31.8*
COc1ccc(OC)c(CN2CCCC(C(=O)c3ccccc3SC)C2)c1 (stereo unspecified) | -17.7 | -3.8 | -19.7 | 0.0 | 50.7*
COc1ccccc1N1CCN(c2ccc(=O)n(CC(=O)NCc3ccc(F)cc3)n2)CC1 | · | · | · | -0.1 | ·
CC(C)C(=O)N(c1cc2sc(=O)oc2c2ccccc12)S(=O)(=O)c1cccs1 | -6.8 | ? | 75.3* | 1.0 | -12.1
COc1ccccc1NS(=O)(=O)c1cc(C(=O)NCC(c2ccco2)N2CCCCC2)ccc1C (stereo unspecified) | · | -1.0 | -38.7 | · | ·
COCCn1c(=S)[nH]c2cc(C(=O)N3CCN(c4cccc(Cl)c4)CC3)ccc2c1=O | · | 6.7 | -28.4 | · | ·
COc1ccc(C(=O)Nc2cc3c(oc2=O)CCCC3=O)cc1 | 44.2* | -5.7 | -0.7 | 1.9 | 10.4
CCCCN(C)C(=O)C1CCCN(c2ncnc3onc(C)c23)C1 (stereo unspecified) | 4.8 | · | · | -0.6 | ·
Cc1c(Nc2nc(-c3ccccc3)cs2)c(=O)n(-c2ccccc2)n1C | -2.7 | -0.8 | -16.5 | 0.1 | 12.3
Cc1ccc(CN2CCN(CC(=O)NCc3ccccc3Cl)C2=O)cc1 | -0.3 | · | · | -2.8 | ·
OC1(c2ccc(Cl)cc2)CCN(Cc2cn[nH]c2-c2ccc(F)cc2)CC1 | -19.6 | 2.0 | -16.4 | 3.1 | 56.4*
Cc1cccc(OCCN2CCOCC2)c1C | -12.1 | -0.9 | -0.5 | 23.8 | 41.1*
CC(C)c1ccc(CNc2nc(-c3ccco3)nn2C(=O)c2ccc([N+](=O)[O-])cc2)cc1 | -4.4 | · | · | -1.2 | ·
O=C(CCn1c(=O)sc2ccccc21)NCc1ccco1 | -16.8 | -9.5 | -23.4 | 0.3 | 41.8*
COc1cc(NC(=O)C(C)(C)C)c(C(=O)OCC(=O)Nc2cc(C)on2)cc1OC | · | -2.8 | -13.1 | · | ·
COc1ccc2ccccc2c1/C=N/NC(=O)c1cccc(Br)c1 | -14.0 | -4.3 | -41.9 | -0.4 | 10.3
Cc1ccc(C(NC(=O)C2CCN(CCOc3ccccc3)CC2)c2ccccn2)cc1 (stereo unspecified) | · | 1.2 | -14.0 | · | ·
COc1ccc(NC(=O)CSc2[nH]c(=O)cc(C)c2C#N)cc1OC | 10.7 | -1.0 | 0.2 | -0.5 | 34.3*
Cc1cc(-c2nnc(SCC(=O)N3C(C)CCCC3C)o2)no1 (stereo unspecified) | 6.4 | -1.3 | 0.3 | -1.0 | -4.4
CN(CCCOc1ccccc1Br)Cc1ccccc1 | -22.3 | -4.2 | -29.1 | -0.2 | 38.5*
O=C(NCc1ccncc1)C1CCN(S(=O)(=O)c2ccc(Cl)c(C(F)(F)F)c2)CC1 | 5.1 | 4.9 | -19.3 | 0.0 | 15.9
CCN1CCN(C(=O)c2cccc(OC3CCN(S(=O)(=O)N(C)C)CC3)c2)CC1 | 36.0* | -6.5 | -12.0 | 0.9 | 2.2
CCN(CC)C(=O)C1CC(c2ccc(OC)cc2)=NO1 (stereo unspecified) | 8.5 | -1.9 | -20.0 | -0.6 | 31.3*
O=C(/C=C/c1ccco1)NCC1OCCc2ccccc21 (stereo unspecified) | -6.8 | -3.1 | -6.3 | 0.8 | 30.8*

Screens: PubChem, National Center for Advancing Translational Sciences (NCATS)
